FMDV antiviral – blocks foot and mouth disease virus; FMDV antiviral cell-based qHTS; Potency, µM (top dose mostly 57.9 µM), for the others: top-dose activity change, negative = inhibition, usual class: inhibitors; 410,000 tested, 1.2% active; calls by dose curve; tested in HEK293T cells; note: read-out not given here; nearly all actives have a fitted effect of over 45% in size
Vaccinia Venus – inhibitors of vaccinia virus (Venus reporter) | Vaccinia virus Venus reporter expression, fluorescence | Potency, µM (top dose mostly 36.5 µM), for the others: at the highest dose activity change, negative = inhibition, usual class: inhibitors | 330,000 tested, 0.46% active | AID 720580; calls by dose curve; tested in A549 cells; note: nearly all actives have a fitted effect of over 30% in size
MARV entry inh – blocks Marburg virus binding to or entry into cells; Marburg virus pseudotyped entry inhibition, cell reporter; 300,000 tested, 1.8% active; Potency, µM (doses to about 37.8 µM), for the others: at the top dose activity change, negative = inhibition, hits mostly inhibitors; calls by dose curve; tested in HEK293 cells
Vaccinia mCherry – vaccinia inhibition (mCherry reporter); Vaccinia virus mCherry reporter infection, fluorescence; Potency, µM (doses to about 36.5 µM), for inactives: top-dose activity change, negative = inhibition, usual class: inhibitors; 310,000 tested, 0.63% active; AID 720579; calls by dose curve; tested in A549 cells; note: nearly all actives have a fitted effect of over 35% in size
Lassa entry inh – blocks Lassa virus binding to or entry into cells | Lassa virus pseudotype entry inhibition, cell reporter | Potency, µM (doses to about 37.9 µM), without a hit: at the top dose activity change, negative = inhibition, actives largely listed as inhibitors | 300,000 tested, 1.2% active | AID 540256; calls by dose curve; tested in HEK293 cells; note: nearly all actives have a fitted effect of over 50% in size
Sm TGR inh – inhibitors of Schistosoma mansoni thioredoxin glutathione reductase; Q962Y6; purified TGR, DTNB reduction, TNB absorbance 405 nm; Potency, µM (series often up to 114 µM), inactives show top-dose activity change, negative = inhibition, usual class: inhibitors; 360,000 tested, 3% active; AID 485364; active = well fitted inhibition curve with a large enough effect; inconclusive = small, poorly fitted or top-dose-only effect; inactive = no such curve, though single readings can be large or run the other way; note: nearly all actives have a fitted effect of over 60% in size
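First, TGR (20 nM dispensed) and NADPH were mixed with compound. Second, a 15 min room-temperature incubation followed. Third, further NADPH and then DTNB were added to start the reaction. Finally, TNB absorbance was monitored kinetically.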
The depositor's hits bear a star; i = inactive; ? = inconclusive; / = not tested or not shown; [ ] = another dose, or the depositor's remark. A selection: hits, their analogues and other compounds. The true share with any hit is near 5.4%. % is set by controls: 0 for no effect and ±100 for the full control effect; potency is the fitted concentration of half-maximal effect.

SMILES	FMDV antiviral	Vaccinia Venus	MARV entry inh	Vaccinia mCherry	Lassa entry inh	Sm TGR inh
Cc1ccc(OCCNCc2ccccc2)c(C)c1	25%	-2%	-1%	-10%	1%	-19%
COc1ccc(OC)c(C(=O)c2c(N)c(-c3nc(-c4ccc(C)c(C)c4)cs3)c3ccccn23)c1	4%	6%	-1%[46.1 µM]	-6%	14%[46.1 µM]	1%
Cn1c(O)c(N=Nc2ccccc2)c2ccccc21	6%	-6%	5%[46.1 µM]	-5%	?	45µM*
Cc1ccc(NC(=O)Cn2c(CCC(=O)O)ccc2-c2cccs2)cc1	-18%	-3%	7%[46.1 µM]	-3%	18%[46.1 µM]	25µM*
COC(=O)c1ccccc1NC(=O)c1ccc2nc(Cc3ccccc3)oc2c1	-5%	-4%	/	-10%	17%[46.1 µM]	5%
CCc1nc2c(OCCC3CCCCC3)cccn2c1N(C)C(=O)CC(C)C	?	-16%	/	-24%	/	/
O=S(=O)(Nc1cccnc1)c1cccc(C(F)(F)F)c1	18%	-6%	-13%	i	?	-4%
O=C(C[n+]1ccccc1Cl)c1cccc([N+](=O)[O-])c1	/	-18%	/	-14%	/	/
O=C(CN1CCOCC1)N/N=C/c1c(O)ccc2ccccc12	-5%	?	?	?	11µM*	-13%
O=C(/C=C/c1ccccc1)NC(=S)NNC(=O)c1cnccn1	3%	-16%[7.34 µM]	?	-23%[7.34 µM]	7.9µM*	2%
CCOC(=O)C1CCN(c2ncnc3c2[nH]c2cccc(OC)c23)CC1	?	-7%	-8%	/	-8%	0%
CCN1C(=NCCc2c[nH]c3ccccc23)N[C@@H](c2ccccc2)[C@H](C(=O)OC)[C@H]1C	-18%	-6%	/	-1%	/	45µM*
Cc1ccc(Cn2c(=O)n(Cc3ccccc3Cl)c(=O)c3ccccc32)cc1	-5%	1%	-13%[46.1 µM]	0%	-20%[46.1 µM]	0%
CCc1ccc(NC(=O)CC2C(=O)N(c3ccc(C)cc3)C(=O)N2C2CCCC2)cc1 (configuration not stated)	8%	-3%	-17%[46.1 µM]	-25%	-2%[46.1 µM]	2%
O=C(O)C[C@H](NC(=O)COc1ccc(Cl)cc1Cl)C(=O)O	/	/	1%	/	/	/
COc1cc2cc(CNc3ccccc3)c(=O)n(CC(=O)Nc3cc(C)cc(C)c3)c2cc1OC	31%	-4%	/	-4%	-3%[46.1 µM]	-28%
C=CCn1c(COc2cccc(C)c2C)nnc1SCC(=O)N1CCN(c2ccccc2)CC1	18µM*	?	?	?	5.6µM*	-6%
CC[n+]1c2ccccc2cc2ccccc21	/	9%	/	63%	/	/
c1ccc(CCNc2ncnc3scc(C4COc5ccccc5O4)c23)cc1 (configuration not stated)	28µM*	/	-9%	/	-27%	5%
Cc1ccc(N2C(=O)[C@@H]3[C@H](C2=O)[C@H]2C=C(C(=O)c4ccccc4)C=CN2[C@@H]3C(=O)c2ccc(Cl)cc2)cc1	-11%	-9%	?	i	-7%	40µM*
CCCCN(CC)CCNC(=O)C1CCN(c2nnc(C)c3c(C)n(-c4ccc(C)cc4)nc23)CC1	-9%	?	/	-14%	?	-10%
O=C1OC(c2ccccc2)=C/C1=C/N1CCOCC1	/	-2%	13%	i	8%	40µM*
Cc1ccc(C(=O)Nc2cccc(-c3nc(CNC(=O)[C@@H]4C[C@@H](C)NC(=S)N4)c(C)o3)c2)s1	29%	-18%	/	-22%	/	/
COc1ccc(-c2ccn(-c3cccc(F)n3)n2)cc1	20%	-21%	10µM*	-27%	?	28µM*
O=C(NN1C(=O)/C(=C/C=C/c2ccccc2)SC1=S)c1ccncc1	-22%	19%	0%[46.1 µM]	i	-22%[46.1 µM]	-23%
Cc1cccc(N/C=C/C(=O)c2ccc(Cl)cc2)c1	44%	/	/	/	/	67%
Cc1ccc(NS(=O)(=O)c2ccc(N3CCN(c4ccc(O)cc4)CC3)c([N+](=O)[O-])c2)c(C)c1	28µM*	-24%	2.8µM*	-25%	-63%	-22%
